According to PubChem BioAssay (Tox21):
Inconclusive results are not listed. Where a call stands in place of a potency, no number is given. Active and inactive are the calls of the source. Calls follow the shape of the dose curve; as a rule, active = well fitted inhibition curve with a large enough effect in the signal ratio in the repeat runs (not every such curve was filed as active); inconclusive = weak or mixed curves, or effect the other way; inactive = flat fitted curve, though single readings scatter; the % refers to the signal ratio.

Experiment: cAMP Responsive Elements (CRE) small molecule antagonists, cell-based qHTS assay (AID 1963591)
Conditions: CRE-bla HEK293T, beta-lactamase FRET ratio; series mostly up to 92.4 µM; activity change, negative = inhibition: at the top concentration
Description: U.S. Tox21 Program National Center for Advancing Translational Sciences [NCATS] Division of Preclinical Innovation [DPI] U.S. Environmental Protection Agency [EPA] National Institutes of Environmental Health Sciences [NIEHS] National Toxicology Program [NTP] U.S. Food and Drug Administration [FDA] Tox21 Assay Overview: CREB (cyclic-AMP Responsive Element Binding Protein) is a cellular transcription factor. It binds to certain DNA sequences called cAMP Responsive Elements (CRE) and regulates the transcription of the genes. […] This cell line can be used to find agonists/antagonists of the cyclic AMP signaling pathway. The activation of the report gene under culture conditions can be detected by fluorescence intensity. This cell line has been used to screen the Tox21 10K compound library to […].
Tox21 Assay Protocol Summary: CRE-bla Hek 293T cells were suspended in assay medium (DMEM containing 10% dialyzed FBS, 0.1 mM NEAA, 1 mM sodium pyruvate and 25 mM HEPES) and dispensed at 2,000 cells/4 uL /well into 1536-well black wall/clear bottom plates using a Multidrop Combi (ThermoFisher Scientific, Waltham, MA) dispenser. After the assay plates were incubated at 37 C/5% CO2 for 18 hrs, 23 nL of compounds dissolved in DMSO, positive controls or DMSO only was transferred to the assay plate by a pintool workstation (Kalypsys, San Diego, CA), followed by addition of 1 […] uL of 1.25uM NKH477 (0.25 uM as final concentration) in assay medium using a Flying Reagent Dispenser (Aurora Discovery, San Diego, CA). The plates were incubated at 37 C and 5% CO2 for 3 hrs. Then 1 uL of LiveBLAzer B/G FRET substrate (Invitrogen, Carlsbad, CA) was added to each well using Bioraptr Flying Reagent Dispenser (FRD, Aurora Discovery, San Diego, CA). The plates were incubated at room temperature for 2 h.
In the case of `Cc1cnc(NC(=O)C2=C(O)c3ccccc3S(=O)(=O)N2C)s1`, the Potency is reported as “inactive”.
In the case of `O=C1CCC(N2C(=O)c3ccccc3C2=O)C(=O)N1` (stereo not given), the Potency is reported as “inactive”.
With `CC1=CC[C@H]2C[C@@H]1C2(C)C` the Potency was “inactive”.
With `C=CCOC(=O)CC(C)C` the Potency was “inactive”.
For `CC1=CCC2CC1C2(C)C` (stereo not given), the Potency was “inactive”.
For `OC1CCCCC1`, the Potency was “inactive”.
For `COc1cc(C=O)ccc1O`, the Potency was “inactive”.
For `COc1ccccc1OCC(O)CO` (stereo not given), the Potency was “inactive”.
In the case of `CC(C)=CCC/C(C)=C/C=O`, the “activity change, negative = inhibition” value is reported as -2.11% (inactive).
In the case of `CC(=O)C1=C(C)[C@@H]2C[C@@]3(C1)[C@H](C)CC[C@H]3C2(C)C`, the Potency is reported as “inactive”.
For `COC(=O)C1CCC(C(=O)OC)CC1` (stereo not given), the Potency was “inactive”.
In the case of `FC(F)(F)c1ccc(Cl)c(Cl)c1`, the “activity change, negative = inhibition” value is reported as 3.68% (inactive).
For `CC1(C)C(=O)N(Cl)C(=O)N1Cl`, the Potency was “inactive”.
For `Nc1cc([N+](=O)[O-])ccc1C(=O)O`, the Potency was “inactive”.
In the case of `O=C(Oc1ccccc1)c1ccccc1O`, the Potency is reported as “inactive”.
With `O=C(O)c1ccccc1Nc1cccc(C(F)(F)F)c1` the “activity change, negative = inhibition” value was 0.67% [at 42.4 µM] (inactive).
With `C=CC(=O)OCCCC` the Potency was “inactive”.
For `CCCCCCc1ccc(O)cc1O`, the “activity change, negative = inhibition” value was -16.8% [at 42.4 µM] (inactive).
For `OC(Cn1cncn1)(Cn1cncn1)c1ccc(F)cc1F`, the Potency was “inactive”.
In the case of `C=C(C)C(=O)OCCCCCCCCCCCC`, the Potency is reported as “inactive”.
With `O=C(CC(C(=O)OC1CCCCC1)S(=O)(=O)O)OC1CCCCC1` (stereo not given) the Potency was “inactive”.
In the case of `CCCCNS(=O)(=O)c1ccccc1`, the Potency is reported as “inactive”.
With `O=c1c(O)c(-c2ccc(O)c(O)c2)oc2cc(O)cc(O)c12` the “activity change, negative = inhibition” value was -20.7% (inactive).
In the case of `CC1=CC(C)(C)Nc2ccccc21`, the Potency is reported as “inactive”.
With `NS(=O)(=O)c1cc2c(cc1Cl)NCNS2(=O)=O` the Potency was “inactive”.
With `CC(C)=CCCC(C)CCO` (stereo not given) the Potency was “inactive”.
For `COc1ccc(C(Cl)=C(c2ccc(OC)cc2)c2ccc(OC)cc2)cc1`, the Potency was “inactive”.
In the case of `O=C1O[C@H](CO)[C@@H](O)[C@H](O)[C@H]1O`, the Potency is reported as “inactive”.
For `CNC[C@H](O)c1cccc(O)c1`, the Potency was “inactive”.
For `CC(C)C(=O)Nc1ccc([N+](=O)[O-])c(C(F)(F)F)c1`, the Potency was “inactive”.
For `c1ccc(Oc2ccccc2)cc1`, the Potency was “inactive”.
With `C=C(CC(=O)O)C(=O)O` the Potency was “inactive”.
With `C[Si](C)(C)O[Si](C)(C)C` the Potency was “inactive”.
For `CCO[Si](CCC#N)(OCC)OCC`, the Potency was “inactive”.
With `O=[N+]([O-])C(CO)(CO)CO` the Potency was “inactive”.
With `O=C(O)Cc1c[nH]c2ccccc12` the Potency was “inactive”.
In the case of `Cc1ccc2c(c1)C(=O)OC2=O`, the Potency is reported as “inactive”.
With `NC1CCCCC1` the Potency was “inactive”.
In the case of `CCCCCCCCCCCCCO`, the “activity change, negative = inhibition” value is reported as 0.602% (inactive).
With `O=C(O)Cn1c(=O)n(Cc2ccc(Br)cc2F)c(=O)c2ccc(Cl)cc21` the “activity change, negative = inhibition” value was 15% [at 42.4 µM] (inactive).
